Where “and” joins values, the source holds several entries; their conditions need not be identical. Equal entries are not always repeated. Inconclusive results are not listed. A structure can be active in one record and inactive in another. Calls of active or inactive are those of the source. The call rests on the fitted dose curve; in most records, active means well fitted curve in the direction sought with a large enough effect in the repeat runs; inconclusive means weak or mixed curves; inactive means no such curve, though single readings can be large; an effect the other way counts as inactive or inconclusive.
Experiments:
[1] = A CellTox Green Cytotoxicity Assay to monitor cytotoxicity in HEK293 cells - 40 hour (AID 1224871); further: nearly all actives have a fitted effect of over 45% in size; further: potency means the concentration at half of the fitted maximal effect
Summary of the method: (§1)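 Real-time, in one plate: 600 HEK293 cells/well with dead-cell DNA dye, pinned compound after 5 h, 37 C incubation over 40 h; viable cells give no appreciable fluorescence.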

[2] = qHTS RealTime-Glo MT Cell Viability Assay in HEK293 cells - 16 hour (AID 1224872); further: nearly all actives have a fitted effect of over 50% in size; further: potency means the concentration at half of the fitted maximal effect
Summary of the method: (§2)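 HEK293 cells were seeded at 600 cells/well together with NanoLuc luciferase and cell-permeant prosubstrate, preincubated 5 h at 37 C/5% CO2, then given compound in DMSO by pintool. Luminescence from viable-cell prosubstrate reduction was read repeatedly over 40 h.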

[3] = qHTS RealTime-Glo MT Cell Viability Assay in HepG2 cells - 8 hour (AID 1224873); further: nearly all actives have a fitted effect of over 55% in size
Summary of the method: (§3)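 HepG2 cells mixed with RealTime-Glo MT reagents (NanoLuc plus cell-permeant prosubstrate) were seeded at 600 cells/well, incubated 5 h at 37 C/5% CO2, then pinned with compounds in DMSO; nonlytic luminescence tracked viability during 40 h treatment.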

[4] = qHTS RealTime-Glo MT Cell Viability Assay in HEK293 cells - 40 hour (AID 1224874); details: RealTime-Glo luminescence; max response: stronger effect = lower value; further: nearly all actives have a fitted effect of over 50% in size; further: potency means the concentration at half of the fitted maximal effect
Summary of the method: (§4)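 Kinetic, non-lysing viability readout. Seed HEK293 (600/well) with reagent, incubate 5 h at 37 C/5% CO2, pin 23 nL compound in DMSO, incubate at 37 C, read luminescence at 0, 8, 16, 24, 32, 40 h.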

[5] = A CellTox Green Cytotoxicity Assay to monitor cytotoxicity in HepG2 cells - 16 hour (AID 1224876); further: nearly all actives have a fitted effect of over 45% in size; further: potency means the concentration at half of the fitted maximal effect
Summary of the method: (§5)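 Cytotoxicity was tracked as dead-cell DNA fluorescence in HepG2 cells treated with test compounds at 37 C; each time-point value comes from one kinetic series spanning 0, 8, 16, 24, 32 and 40 h.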

[6] = qHTS RealTime-Glo MT Cell Viability Assay in HepG2 cells - 32 hour (AID 1224877); further: nearly all actives have a fitted effect of over 55% in size; further: potency means the concentration at half of the fitted maximal effect
Summary of the method: (§6)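 HepG2 cells were seeded at 600 cells/well together with NanoLuc luciferase and a cell-permeant prosubstrate, preincubated 5 h at 37 C/5% CO2, then pin-dosed with compounds in DMSO. Nonlytic luminescence from viable cells was read at each time point.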

[7] = A CellTox Green Cytotoxicity Assay to monitor cytotoxicity in HepG2 cells - 24 hour (AID 1224878); further: nearly all actives have a fitted effect of over 45% in size; further: potency means the concentration at half of the fitted maximal effect
Summary of the method: as §5

[8] = A CellTox Green Cytotoxicity Assay to monitor cytotoxicity in HepG2 cells - 40 hour (AID 1224879); further: nearly all actives have a fitted effect of over 40% in size; further: potency means the concentration at half of the fitted maximal effect
Summary of the method: as §5

[9] = qHTS RealTime-Glo MT Cell Viability Assay in HEK293 cells - 0 hour (AID 1224880); further: top concentration of the series differs between compounds; nearly all actives have a fitted effect of over 45% in size
Summary of the method: as §4

[10] = A CellTox Green Cytotoxicity Assay to monitor cytotoxicity in HEK293 cells - 32 hour (AID 1224881); further: nearly all actives have a fitted effect of over 40% in size; further: potency means the concentration at half of the fitted maximal effect
Summary of the method: as §1

[11] = A CellTox Green Cytotoxicity Assay to monitor cytotoxicity in HepG2 cells - 32 hour (AID 1224883); further: nearly all actives have a fitted effect of over 50% in size; further: potency means the concentration at half of the fitted maximal effect
Summary of the method: as §5

[12] = A CellTox Green Cytotoxicity Assay to monitor cytotoxicity in HEK293 cells - 8 hour (AID 1224884); further: nearly all actives have a fitted effect of over 35% in size; further: potency means the concentration at half of the fitted maximal effect
Summary of the method: as §1

[13] = qHTS RealTime-Glo MT Cell Viability Assay in HepG2 cells - 16 hour (AID 1224885); further: nearly all actives have a fitted effect of over 50% in size; further: potency means the concentration at half of the fitted maximal effect
Summary of the method: as §6

[14] = qHTS RealTime-Glo MT Cell Viability Assay in HEK293 cells - 24 hour (AID 1224886); further: nearly all actives have a fitted effect of over 50% in size; further: potency means the concentration at half of the fitted maximal effect
Summary of the method: as §2

[15] = qHTS RealTime-Glo MT Cell Viability Assay in HEK293 cells - 8 hour (AID 1224887)
Summary of the method: as §4

[16] = qHTS RealTime-Glo MT Cell Viability Assay in HepG2 cells - 0 hour (AID 1224889); further: nearly all actives have a fitted effect of over 50% in size
Summary of the method: as §6

[17] = qHTS RealTime-Glo MT Cell Viability Assay in HepG2 cells - 40 hour (AID 1224870); further: nearly all actives have a fitted effect of over 50% in size
Summary of the method: as §3

[18] = A CellTox Green Cytotoxicity Assay to monitor cytotoxicity in HEK293 cells - 24 hour (AID 1224875)
Summary of the method: as §1

[19] = A CellTox Green Cytotoxicity Assay to monitor cytotoxicity in HepG2 cells - 0 hour (AID 1224882); further: nearly all actives have a fitted effect of over 35% in size; further: potency means the concentration at half of the fitted maximal effect
Summary of the method: as §5

[20] = A CellTox Green Cytotoxicity Assay to monitor cytotoxicity in HEK293 cells - 16 hour (AID 1224888); further: nearly all actives have a fitted effect of over 35% in size
Summary of the method: as §1
On the % scale 0 is the no-effect control and ±100 the full control effect.

c1ccc2[nH]ccc2c1
active: Potency [4] 2.15 µM
5.41 µM (active) and inactive: Potency [8]
15.2 µM (active) and inactive: Potency [13]
inactive: outcome [3] | max response [4] 8.38% and -1.27% | Potency [9] | Potency [12] | Potency [15] | Potency [16]
21.5 µM (active) and inactive: Potency [5]
2.41 µM (active) and inactive: Potency [14]
3.83 µM (active) and inactive: Potency [6] | Potency [11]
2.15 µM (active) and inactive: Potency [2]
6.81 µM (active) and inactive: Potency [7] | Potency [10]
4.82 µM (active) and inactive: Potency [1]

CCCN(CCC)S(=O)(=O)c1ccc(C(=O)O)cc1
inactive: Potency [17] | Potency [1] | Potency [2] | outcome [3] | max response [4] -6.3% and -3.84% and 10.6% | Potency [18] | Potency [5] | Potency [6] | Potency [7] | Potency [8] | Potency [9] | Potency [10] | Potency [19] | Potency [11] | Potency [12] | Potency [13] | Potency [14] | Potency [15] | Potency [20] | Potency [16]

NC(=O)c1ccccc1O
inactive: Potency [17] | Potency [1] | Potency [2] | outcome [3] | max response [4] 0.307% and -0.424% and 11.5% | Potency [18] | Potency [5] | Potency [6] | Potency [7] | Potency [8] | Potency [9] | Potency [10] | Potency [19] | Potency [11] | Potency [12] | Potency [13] | Potency [14] | Potency [15] | Potency [20] | Potency [16]

Cc1ccc(C)c(OCCCC(C)(C)C(=O)O)c1
inactive: Potency [17] | Potency [1] | Potency [2] | outcome [3] | max response [4] 7.5% and 19.4% and 5.2% | Potency [18] | Potency [5] | Potency [6] | Potency [7] | Potency [8] | Potency [9] | Potency [10] | Potency [11] | Potency [12] | Potency [13] | Potency [14] | Potency [20] | Potency [16]

CCCCOC(=O)CC(CC(=O)OCCCC)(OC(C)=O)C(=O)OCCCC
inactive: Potency [17] | Potency [1] | Potency [2] | outcome [3] | max response [4] -6.55% and -23.8% and -22.3% | Potency [18] | Potency [5] | Potency [6] | Potency [7] | Potency [8] | Potency [9] | Potency [10] | Potency [19] | Potency [11] | Potency [12] | Potency [13] | Potency [14] | Potency [15] | Potency [20] | Potency [16]

CCOc1ccc(NC(=O)CC(C)O)cc1 (centres undefined)
inactive: Potency [17] | Potency [1] | Potency [2] | outcome [3] | max response [4] -0.988% and -3.57% and -1.9% | Potency [18] | Potency [5] | Potency [6] | Potency [7] | Potency [8] | Potency [9] | Potency [10] | Potency [19] | Potency [11] | Potency [12] | Potency [13] | Potency [14] | Potency [15] | Potency [20] | Potency [16]

Nc1ccc(S(=O)(=O)Nc2nccs2)cc1
inactive and 38.9 µM (active): Potency [5] | Potency [8]
inactive and 43.6 µM (active): Potency [1] | Potency [7] | Potency [10] | Potency [19] | Potency [11]
inactive: Potency [17] | Potency [2] | outcome [3] | max response [4] 5.06% [middle of 4 runs] | Potency [6] | Potency [9] | Potency [13] | Potency [14] | Potency [15] | Potency [16]
inactive and 49 µM (active): Potency [12]

Cc1ccc(S(=O)(=O)NC(=O)NN2CCCCCC2)cc1
inactive: Potency [17] | Potency [1] | Potency [2] | outcome [3] | max response [4] 3.5% and 3.12% and 7.81% | Potency [18] | Potency [5] | Potency [6] | Potency [7] | Potency [8] | Potency [9] | Potency [10] | Potency [19] | Potency [11] | Potency [12] | Potency [13] | Potency [14] | Potency [15] | Potency [20] | Potency [16]

O=S(=O)(O)c1ccc2cc(O)ccc2c1
inactive: Potency [17] | Potency [1] | Potency [2] | outcome [3] | max response [4] -0.603% [middle of 4 runs] | Potency [18] | Potency [5] | Potency [6] | Potency [7] | Potency [8] | Potency [9] | Potency [10] | Potency [11] | Potency [12] | Potency [13] | Potency [14] | Potency [20] | Potency [16]

O=C(O)CS
inactive: Potency [17] | Potency [1] | Potency [2] | outcome [3] | max response [4] 1.63% and 9.97% and 1.26% | Potency [18] | Potency [5] | Potency [6] | Potency [7] | Potency [8] | Potency [9] | Potency [10] | Potency [19] | Potency [11] | Potency [12] | Potency [13] | Potency [14] | Potency [15] | Potency [20] | Potency [16]

CNC[C@H](O)c1cccc(O)c1
inactive: Potency [17] | Potency [1] | Potency [2] | outcome [3] | max response [4] 8.72% and 5.33% and 3.68% | Potency [18] | Potency [5] | Potency [6] | Potency [7] | Potency [8] | Potency [9] | Potency [10] | Potency [11] | Potency [12] | Potency [13] | Potency [14] | Potency [20] | Potency [16]
